Six1-Eya2 inh: inhibitors of human Six1/Eya2 interaction. Q15475+O00167. AlphaScreen GST-Six1/His-Eya2 binding, biochemical; stronger effect = lower value. activity change, % (no concentration beside the values). 360,000 compounds, 0.56% hits. AID 651725; in the data active = activity change below about -65%; inconclusive = mostly about -30% to -63%; note: % is set by controls: 0 for no effect and ±100 for the full control effect
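Six1/Eya2 binding was read as AlphaScreen signal after compounds were pinned into GST-Six1 plus His-tagged Eya2 (5X stock 250/500 nM) in pH 8.0 Tris/NaCl/TCEP buffer, beads added, then incubated 1 h, 37 C, dark.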
BAZ2B inh: inhibitors of human BAZ2B bromodomain; Q9UIF8; AID 504333; Potency, µM (doses to about 114 µM), for inactives: at the highest dose activity change, negative = inhibition, usual class: inhibitors; AlphaScreen BAZ2B-H3K14Ac peptide displacement; 360,000 compounds, 4.4% hits; note: potency is the fitted concentration of half-maximal effect; % is set by controls: 0 for no effect and ±100 for the full control effect; nearly all actives have a fitted effect of over 60% in size
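BAZ2B (50 nM) with biotin-H3(5-23)K14Ac peptide (50 nM) in PBS pH 7.4, 0.01% Tween-20, preformed 30 min, then compound 30 min at room temperature; top concentration 110uM. AlphaScreen streptavidin donor/nickel chelate acceptor beads (10 ug/mL final), 20 min dark, signal read.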
G9a inh: blocks human histone lysine methyltransferase G9a; Potency, µM (doses to about 102 µM), for the others: at the top dose activity, negative = inhibition, usual class: inhibitors; 350,000 compounds, 8.8% hits; G9a H3K9 monomethylation, AlphaScreen, 2 h; Q96KQ7; note: potency is the fitted concentration of half-maximal effect; % is set by controls: 0 for no effect and ±100 for the full control effect; nearly all actives have a fitted effect of over 75% in size
Target sequence (Q96KQ7 913-1193 limits assumed): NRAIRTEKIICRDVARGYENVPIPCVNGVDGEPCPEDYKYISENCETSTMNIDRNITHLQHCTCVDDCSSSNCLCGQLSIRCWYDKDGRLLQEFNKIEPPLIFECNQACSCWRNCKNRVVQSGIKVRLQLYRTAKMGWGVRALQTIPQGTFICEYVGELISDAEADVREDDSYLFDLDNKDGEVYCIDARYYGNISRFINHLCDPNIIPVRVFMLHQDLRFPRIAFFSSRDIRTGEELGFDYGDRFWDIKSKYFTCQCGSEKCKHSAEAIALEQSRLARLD
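Compounds were preincubated with 20 nM G9a for 15 min, after which biotinylated H3K9 peptide (500 nM) and SAM (20 uM) started a 2 h room-temperature reaction. Monomethylated product was quantified by antibody-based AlphaScreen chemiluminescence.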
HP1b binding inh: inhibitors of HP1-beta chromodomain binding to methylated histone tails; P83916; AlphaScreen HP1-beta / biotin-H3K9me3 peptide binding; Potency, µM (top dose mostly 114 µM), for the others: at the top dose activity change, negative = inhibition, most hits filed as inhibitors; 390,000 compounds, 0.56% hits; AID 540317; note: potency is the fitted concentration of half-maximal effect; nearly all actives have a fitted effect of over 70% in size
Target sequence (P83916 whole entry, looked up): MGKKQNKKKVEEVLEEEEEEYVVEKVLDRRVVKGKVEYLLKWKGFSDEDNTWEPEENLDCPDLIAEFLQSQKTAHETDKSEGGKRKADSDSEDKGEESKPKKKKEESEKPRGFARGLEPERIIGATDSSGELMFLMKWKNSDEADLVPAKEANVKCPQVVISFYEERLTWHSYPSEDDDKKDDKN
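AlphaScreen: HP1-beta (50 nM) preformed 30 min with biotin-H3(1-18)K9me3 peptide (50 nM) in PBS pH 7.4, 0.01% Tween-20. Compound added for 30 min at RT, then streptavidin donor/nickel chelate acceptor beads (10 ug/mL) for 30 min.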
JMJD2A Tudor: JMJD2A Tudor domain (human) inhibition. O75164. AlphaScreen JMJD2A-Tudor / H3K4me3 peptide binding. Potency, µM (titrated, usually from 114 µM), for inactives: top-dose activity change, negative = inhibition, hits mostly inhibitors. 390,000 compounds, 4.4% hits. AID 504339; note: potency is the fitted concentration of half-maximal effect; % is set by controls: 0 for no effect and ±100 for the full control effect; nearly all actives have a fitted effect of over 50% in size
CtBP-E1A blk: CtBP/E1A binding inhibition. 340,000 compounds, 0.49% hits. AlphaScreen GST-E1A/His-CtBP binding, 1536-well; stronger effect = lower value. activity change, % (no concentration beside the values); in the data active = activity change below about -65%; inconclusive = mostly about -30% to -63%; note: % is set by controls: 0 for no effect and ±100 for the full control effect
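In 5 uL wells, 23 nL compound meets equimolar GST-E1A and His-CtBP (5X stock 125 nM each) for 2 h, 37 °C. Beads (5X, 50 ug/mL) then 1 h, 37 °C, dark.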
The depositor's hits bear a star; ? = inconclusive; nt = no result shown; ! = not active in a repeat; [ ] = remark or other dose. Sampled rows, rich in hits. Any-hit rate of the full collection: about 10%. Unless noted, calls come from the whole dose curve; as a rule, active = well fitted inhibition curve with a large enough effect; inconclusive = small, poorly fitted or top-dose-only effect; inactive = no such curve, though single readings can be large or run the other way.

SMILES	Six1-Eya2 inh	BAZ2B inh	G9a inh	HP1b binding inh	JMJD2A Tudor	CtBP-E1A blk
COc1ccccc1-c1nc(C#N)c(N2CCN(c3cccc(Cl)c3)CC2)o1	-4.0	6.1%	0.708µM*	?	?	-1.4
CC(=O)N/C(=C\c1ccccc1)C(=O)OCC(=O)N(C)C1CCCCC1	4.3	-1.1%	27.7%[59 µM]	30.3%	-4.8%	-9.5
Cc1cccc(NC(=O)Cn2c(=O)n(CCCS(=O)(=O)C3CCCCC3)c(=O)c3ccccc32)c1	nt	-20.2%	9.4%[59 µM]	15.3%	-8.9%	nt
C=CCOc1ccc(C2C(C(=O)c3cccs3)=C(O)C(=O)N2c2nnc(C)s2)cc1 (stereo unspecified)	13.0	nt	nt	9.5%	?	29.2
Cc1cccc(N2CCN(Cc3ccoc3)CC2)c1C	-6.9	50.1µM*	10µM*	?	11.2µM*	-3.7
Cc1cc(C)c2c(c1)c1nnc(SCCN3CCOCC3)nc1n2C	-23.3	-6.0%	?	89.6%	-13.8%	nt
COc1ccc(NC(=O)c2cc(-c3ccco3)nc3ccccc23)cc1S(=O)(=O)N1CCOCC1	-20.8	44.7µM*	nt	?	?	-6.0
Cc1ccc(C(=O)Oc2ccc(C(=O)COC(=O)C3CC(=O)N(Cc4ccco4)C3)cc2)cc1 (stereo unspecified)	-84.9*	50.1µM*	?	-18.0%	?	?
Cc1ncc(CCl)c2c1OC(C)(C)OC2	8.7	50.1µM*	?	48.9%	?	7.2
CC(C)(C)C1CCC(=NNc2nc3ccccc3[nH]2)CC1 (stereo unspecified)	-20.3	?	39.8µM*	26.7%	-28.0%	-14.2
CC1CCCN(S(=O)(=O)c2ccc(C(=O)Nc3nnc(C4CC4)o3)cc2)C1 (stereo unspecified)	-22.4	35.5µM*	41.9%	51.0%	?	?
CCC1CCCCN1S(=O)(=O)c1ccc(NC(=O)c2cccs2)cc1 (stereo unspecified)	-2.6	9.6%	21.2%[59 µM]	26.3%	-15.7%	-13.0
O=C(CC1S/C(=N/N=C2CCCCCC2)NC1=O)Nc1ccccc1C(F)(F)F (stereo unspecified)	6.0	2.7%	52.8%	32.8%	-12.0%	-4.2
CCOC(=O)CNC(=O)C1CCN(S(=O)(=O)c2ccc(-c3nn[nH]n3)cc2)CC1	3.4	-32.7%	?	19.4%	-2.8%	5.6
Cc1ccc(C)c(NC(=O)Cn2cc(S(=O)(=O)c3ccc(F)cc3)c(=O)c3cc(F)ccc32)c1	nt	1.0%	5.8%[59 µM]	39.2%	-5.3%	nt
O=C1CCCC2=C1C(c1ccncc1)n1c(nc3ccccc31)N2 (stereo unspecified)	0.1	7.8%	nt	-2.7%	56.2µM*	14.8
CCOC(=O)c1c(C)[nH]c(N=Nc2ccccc2Cl)c1C	?	8.91µM*	-119.3%[59 µM]	?	15.8µM*	-11.2
CCCC(C)c1nnc(NC(=O)CN2C(=O)c3ccccc3C2=O)s1 (stereo unspecified)	8.8	?	7.94µM*	4.1%	-3.0%	2.6
CCOC(=O)c1ccc(-n2c(=S)sc3c(=O)[nH]c(C)nc32)cc1	-1.4	-4.3%	1.78µM*	-39.4%	?	-8.8
O=C(CCN1CCCCC1)c1ccccc1	3.4	28.6%	?	29.8%	-10.6%	7.2
O=c1c2cc3c(cc2n(Cc2ccccc2)c(=O)n1Cc1nc(-c2ccccc2)no1)OCO3	nt	2.1%	1.0%[59 µM]	49.9%	2.8%	nt
COc1ccc(C(C#N)CC(=O)c2ccc(OCc3ccccc3)c(OC)c2)cc1OC (stereo unspecified)	-11.5	nt	nt	nt	nt	1.0
CCOC(=O)C1=C(Cc2ccc(F)cc2)C(=O)c2ccccc2C1=O	-11.7	39.8µM*	8.91µM*	?	20µM*	-10.8
Cc1cc(C(=O)CSc2ccc3c(c2)OCCO3)c(C)n1C1CC1	-15.8	79.4µM*	?	-15.3%	-26.2%	-12.1
COc1cccc(C(=O)N2CCN(C(=O)c3cccc(F)c3)CC2)c1	3.1	-11.3%	-4.0%[59 µM]	40.9%	-5.3%	10.1
SMILES	Six1-Eya2 inh	BAZ2B inh	G9a inh	HP1b binding inh	JMJD2A Tudor	CtBP-E1A blk
CSc1c[n+]2c(n1C)CCC2	4.6	12.9%	?	5.7%	31.6µM*	19.3
CCc1nc2c(OCc3ccc(Cl)cc3)cccn2c1N(C)C(=O)c1ccc(C)cc1	-8.5	nt	nt	nt	nt	-27.9
COc1ccc(-c2nc(C#N)c(NCCc3ccccc3)o2)cc1OC	6.8	44.7µM*	?	-30.6%	?	14.0
CC(C)Sc1nc2c(c(=O)[nH]c(=O)n2C)n1CC(O)COc1ccccc1 (stereo unspecified)	-6.5	3.1%	22.4µM*	-11.9%	-1.7%	11.8
COc1ccc(Cl)cc1Nc1nc(N)c2ccccc2n1	-1.3	-11.4%	79.4µM*	35.3%	-9.6%	2.6
O=C(Nc1cc(F)ccc1F)C1COc2ccccc2C1 (stereo unspecified)	nt	-0.7%	0.0%[59 µM]	3.3%[57 µM]	-16.9%	nt
CCCSc1nc(NCc2ccco2)c2c3c(sc2n1)COC(C)(C)C3	-0.2	?	12.0%[12.7 µM]	25.5%	?	-10.7
Cc1cc(C)nc(SCC(=O)N/N=C/c2cccn2-c2ccc(O)cc2)n1	-20.2	?	39.8µM*	-26.4%	?	-9.5
CC(O)CNc1nc2sc3c(c2c(=O)n1CCc1ccccc1)CCCCC3 (stereo unspecified)	-13.8	?	50.1µM*	?	?	-12.2
COc1cccc(-c2nnc3sc(CN4CCCCC4)cn23)c1	nt	-38.3%	12.6µM*	19.1%[57 µM]	-7.4%	nt
Cc1cccc(C(=O)OCc2cc(=O)oc3c(C)c(C)ccc23)c1O	5.7	-20.9%	39.8µM*	31.5%	-6.5%	2.6
Cc1ccc(/C=C/C(=O)OCC(=O)c2ccc3c(c2)NC(=O)CO3)o1	0.1	nt	nt	-6.3%	-22.8%	-3.0
CCOC(=O)c1c(NC(=O)c2ccccc2C(=O)O)sc2c1CCCC2	-13.3	-2.3%	3.7%	17.9%	-17.2%	0.8
O=C1Nc2ccccc2C1=Nc1ccc(-c2nnc3n2CCCCC3)cc1	1.6	-20.8%	-8.9%[59 µM]	16.9%	-9.0%	5.7
O=C(CC1C(=O)CCCC1=O)c1ccccc1	6.3	-34.2%	44.7µM*	38.4%	-9.3%	-2.0
COc1ccccc1NS(=O)(=O)c1cc(NC(=O)C2CCC2)ccc1N1CCCCC1	-4.1	-25.8%	3.55µM*	-32.4%	?	-1.6
CCC1(c2ccccc2)NC(=O)N(CC(=O)Nc2ccc3c(c2)CCC3)C1=O (stereo unspecified)	-4.6	nt	nt	nt	nt	-1.0
COC1CCCCC1Nc1cc(C)cc(C)c1 (stereo unspecified)	-13.9	35.5µM*	14.1µM*	17.8µM*	17.8µM*	9.5
CC(=O)Nc1ccc(S(=O)(=O)Nc2cc(S(=O)(=O)N3CCCCC3)ccc2O)cc1	3.8	-3.0%	28.2µM*	6.8%	?	-3.7
CCC(C)N(C(=O)Cn1c(Cl)nc2c1c(=O)n(C)c(=O)n2C)C1CCS(=O)(=O)C1 (stereo unspecified)	2.2	-4.7%	nt	15.1%	-13.8%	-7.0
NC(=O)c1ccc(NC(=O)COC(=O)/C=C/c2ccc(Br)o2)cc1	?	nt	nt	?	20µM*	-3.0
CCCNC(=O)N1CCN(S(C)(=O)=O)CC1	13.3	-10.6%	39.8µM*	36.8%	-6.8%[11.4 µM]	nt

Screening results (PubChem)
